Results: PubChem BioAssay (EPA / NIEHS)
Activity calls are given as the source filed them. The calls were made as follows: active = hit-call score of the fitted dose curve at least 0.9, where 1 is the maximum; inactive = score below 0.9.

system: not listed separately; experiment: ATG_ERE_CIS: Attagene CIS-FACTORIAL HepG2 Assay for Estrogen Response Element (ERE) (AID 2282940); settings: HepG2 ERE cis-reporter, Attagene RNA transcript; actives raise or lower the signal
Summary of the method: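 HepG2 cells transiently transfected with multiplexed cis-element reporter units, measuring endogenous transcription factor activity; ERE reporter mRNA quantified after 24 h exposure by RT-PCR, fluorescent labelling, HpaI digestion and capillary electrophoresis. Bidirectional change versus DMSO.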

| Structure (SMILES) | outcome | AC50 |
| --- | --- | --- |
| O=C1CCCCCCCCCCCCCC1 | inactive | – |
| CCCC(=O)OC/C=C(\C)CCC=C(C)C | inactive | – |
| CN1CCCC1 | inactive | – |
| CCO[Si](CCCN)(OCC)OCC | inactive | – |
| CCCCCCC1CCC(=O)O1 (stereo not drawn) | inactive | – |
| O=[N+]([O-])c1ccccc1C(F)(F)F | inactive | – |
| C=C1CC[C@H]2C[C@@H]1C2(C)C | inactive | – |
| NC(=O)c1ccc(N)cc1 | inactive | – |
| Oc1ccc(Oc2ccccc2)cc1 | – | 1.54 µM (active) |
| c1ccc2c(c1)Oc1ccccc1S2 | – | 63.7 µM (active) |

system: not listed separately; experiment: ATG_Ets_CIS: Attagene CIS-FACTORIAL HepG2 Assay for human Erythroblast Transformation Specific (ETS) (AID 2282941); settings: HepG2 ETS cis-reporter transcription, actives raise or lower the signal
Summary of the method: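 Steps: transfect HepG2 with multiple reporter units; treat compound 24 h; isolate RNA, DNase-treat, reverse-transcribe; PCR-amplify, label with 6-FAM, digest with HpaI; separate by capillary electrophoresis. Activity fitted both directions versus DMSO.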

| Structure (SMILES) | outcome | AC50 |
| --- | --- | --- |
| CNC(=C[N+](=O)[O-])NCCSCc1csc(CN(C)C)n1 | inactive | – |
| O=C1CCCCCCCCCCCCCC1 | inactive | – |
| CCCCCCC(O)CCCCCCCCCCC(=O)OC (stereo not drawn) | inactive | – |
| COC(=O)c1ccccc1 | inactive | – |
| O=C(O)/C=C/C(=O)O | inactive | – |
| O=S(=O)(O)c1cccc2ccccc12 | inactive | – |
| C/C=C(\C)C(=O)OCC/C=C\CC | inactive | – |
| CC/C=C\CC/C=C/C(OCC)OCC | – | 100 µM (active) |
| C=CCOCC(CC)(CO)COCC=C | inactive | – |
| CCO[Si](CCCN)(OCC)OCC | inactive | – |
| CCCCCCC1CCC(=O)O1 (stereo not drawn) | inactive | – |
| CCC(=O)OCc1ccc(OC)cc1 | inactive | – |
| CCC(C)=NO | inactive | – |
| COc1cccc(OC)c1C(=O)O | inactive | – |
| C=C1CC[C@H]2C[C@@H]1C2(C)C | inactive | – |
| CCCCCC1CCCC(=O)O1 (stereo not drawn) | inactive | – |
| COC(=O)[C@]1(C)CCC[C@@]2(C)[C@H]1CC=C1C=C(C(C)C)CC[C@@H]12 | inactive | – |
| Cc1cc2nc3c(=O)[nH]c(=O)nc-3n(C[C@H](O)[C@H](O)[C@H](O)CO)c2cc1C | inactive | – |
| Cc1cc(-n2nc3ccc(Cl)cc3n2)c(O)c(C(C)(C)C)c1 | inactive | – |
| O=C(OCc1ccccc1)c1ccccc1 | inactive | – |
| c1ccc(CNc2ncnc3nc[nH]c23)cc1 | inactive | – |
| CC(=O)Nc1c(I)c(NC(C)=O)c(I)c(C(=O)O)c1I | inactive | – |
| Oc1cccc2ccccc12 | inactive | – |
| Oc1ccc(Oc2ccccc2)cc1 | inactive | – |
| CN(C)c1ccc(C(c2ccccc2)c2ccc(N(C)C)cc2)cc1 | inactive | – |
| CC[N+](CC)(CC(=O)Nc1c(C)cccc1C)Cc1ccccc1 (tested in a mixture with another compound) | inactive | – |

target: Hepatocyte nuclear factor 3-beta (Homo sapiens) (UniProt Q9Y261); experiment: ATG_FoxA2_CIS: Attagene CIS-FACTORIAL HepG2 Assay for human Forkhead box A2 (FOXA2) (AID 2282942); settings: HepG2 cis-reporter transcription factor activity, 24 h; actives raise or lower the signal
Summary of the method: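 Multiplexed cis-element reporter assay in transiently transfected HepG2. Twenty-four hours post-dosing, RNA was reverse-transcribed, amplified, FAM-labelled, HpaI-digested and separated by CE. Activity gain or loss relative to DMSO.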

Sequence of Hepatocyte nuclear factor 3-beta (Homo sapiens) (Q9Y261 whole entry, looked up): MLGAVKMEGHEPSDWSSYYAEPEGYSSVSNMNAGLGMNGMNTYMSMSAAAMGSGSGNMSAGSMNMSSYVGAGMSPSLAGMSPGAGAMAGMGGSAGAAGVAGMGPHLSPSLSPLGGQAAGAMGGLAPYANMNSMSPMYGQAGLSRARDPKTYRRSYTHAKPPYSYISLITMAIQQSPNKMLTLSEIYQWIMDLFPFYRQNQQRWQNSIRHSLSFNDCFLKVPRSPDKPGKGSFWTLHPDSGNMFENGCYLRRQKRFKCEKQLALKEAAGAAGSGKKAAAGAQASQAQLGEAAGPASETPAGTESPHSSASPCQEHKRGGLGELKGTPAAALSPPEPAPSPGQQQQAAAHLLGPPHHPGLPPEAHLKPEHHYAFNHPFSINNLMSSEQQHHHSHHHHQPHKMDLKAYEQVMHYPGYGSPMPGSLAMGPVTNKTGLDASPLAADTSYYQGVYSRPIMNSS

| Structure (SMILES) | outcome | AC50 |
| --- | --- | --- |
| CNC(=C[N+](=O)[O-])NCCSCc1csc(CN(C)C)n1 | inactive | – |
| O=C1CCCCCCCCCCCCCC1 | inactive | – |
| CCCC(=O)OC/C=C(\C)CCC=C(C)C | inactive | – |
| CCCCCCC(O)CCCCCCCCCCC(=O)OC (stereo not drawn) | inactive | – |
| COC(=O)c1ccccc1 | inactive | – |
| O=C(O)/C=C/C(=O)O | inactive | – |
| O=S(=O)(O)c1cccc2ccccc12 | inactive | – |
| C/C=C(\C)C(=O)OCC/C=C\CC | inactive | – |
| CC/C=C\CC/C=C/C(OCC)OCC | inactive | – |
| C=CCOCC(CC)(CO)COCC=C | inactive | – |
| CN1CCCC1 | inactive | – |
| CCO[Si](CCCN)(OCC)OCC | inactive | – |
| CCCCCCC1CCC(=O)O1 (stereo not drawn) | inactive | – |
| O=[N+]([O-])c1ccccc1C(F)(F)F | inactive | – |
| CCC(=O)OCc1ccc(OC)cc1 | inactive | – |
| CCc1cc(C(N)=S)ccn1 | inactive | – |
| CCC(C)=NO | inactive | – |
| COc1cccc(OC)c1C(=O)O | inactive | – |
| C=C1CC[C@H]2C[C@@H]1C2(C)C | inactive | – |

| Structure (SMILES) | outcome | AC50 |
| --- | --- | --- |
| CCCCCC1CCCC(=O)O1 (stereo not drawn) | inactive | – |
| COC(=O)[C@]1(C)CCC[C@@]2(C)[C@H]1CC=C1C=C(C(C)C)CC[C@@H]12 | inactive | – |
| Cc1cc2nc3c(=O)[nH]c(=O)nc-3n(C[C@H](O)[C@H](O)[C@H](O)CO)c2cc1C | inactive | – |
| Cc1cc(-n2nc3ccc(Cl)cc3n2)c(O)c(C(C)(C)C)c1 | inactive | – |
| O=C(OCc1ccccc1)c1ccccc1 | inactive | – |
| CCCCCCC1CCCC(=O)O1 (stereo not drawn) | inactive | – |
| c1ccc(CNc2ncnc3nc[nH]c23)cc1 | inactive | – |
| NC(=O)c1ccc(N)cc1 | inactive | – |
| CC(=O)Nc1c(I)c(NC(C)=O)c(I)c(C(=O)O)c1I | inactive | – |
| CC(C)=CCOC(=O)c1ccccc1 | inactive | – |
| Oc1cccc2ccccc12 | inactive | – |
| C=CN1CCCCCC1=O | inactive | – |
| Oc1ccc(Oc2ccccc2)cc1 | inactive | – |
| CC(=O)CCc1ccccc1 | inactive | – |
| CNC[C@H](O)[C@@H](O)[C@H](O)[C@H](O)CO | inactive | – |
| CN(C)c1ccc(C(c2ccccc2)c2ccc(N(C)C)cc2)cc1 | inactive | – |
| c1ccc2c(c1)Oc1ccccc1S2 | inactive | – |
| CCCCCC[C@@H](O)C/C=C\CCCCCCCC(=O)O | – | 172 µM (active) |
| CC[N+](CC)(CC(=O)Nc1c(C)cccc1C)Cc1ccccc1 (tested in a mixture with another compound) | inactive | – |

system: not listed separately; experiment: ATG_FoxO_CIS: Attagene CIS-FACTORIAL HepG2 Assay for human Forkhead box O (FoxO) (AID 2282943); settings: HepG2 Attagene cis-reporter, FoxO element, mRNA; actives raise or lower the signal
Summary of the method: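 24 h chemical exposure, HepG2 with transient cis-MRTU transfection. RNA extraction, oligo(dT) RT, reporter-specific PCR, primer-extension labelling, HpaI digestion, CE fragment analysis; bidirectional fit, DMSO baseline.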

| Structure (SMILES) | outcome | AC50 |
| --- | --- | --- |
| CNC(=C[N+](=O)[O-])NCCSCc1csc(CN(C)C)n1 | inactive | – |
| O=C1CCCCCCCCCCCCCC1 | inactive | – |
| CCCC(=O)OC/C=C(\C)CCC=C(C)C | inactive | – |
| CCCCCCC(O)CCCCCCCCCCC(=O)OC (stereo not drawn) | inactive | – |
| COC(=O)c1ccccc1 | inactive | – |
| O=C(O)/C=C/C(=O)O | inactive | – |
| O=S(=O)(O)c1cccc2ccccc12 | inactive | – |
| C/C=C(\C)C(=O)OCC/C=C\CC | inactive | – |
| CC/C=C\CC/C=C/C(OCC)OCC | inactive | – |
| C=CCOCC(CC)(CO)COCC=C | inactive | – |
| CN1CCCC1 | inactive | – |
| CCO[Si](CCCN)(OCC)OCC | inactive | – |
| CCCCCCC1CCC(=O)O1 (stereo not drawn) | inactive | – |
| O=[N+]([O-])c1ccccc1C(F)(F)F | inactive | – |
| CCC(=O)OCc1ccc(OC)cc1 | inactive | – |
| CCc1cc(C(N)=S)ccn1 | inactive | – |
| CCC(C)=NO | inactive | – |
| COc1cccc(OC)c1C(=O)O | inactive | – |
| C=C1CC[C@H]2C[C@@H]1C2(C)C | inactive | – |
| CCCCCC1CCCC(=O)O1 (stereo not drawn) | inactive | – |

| Structure (SMILES) | outcome | AC50 |
| --- | --- | --- |
| COC(=O)[C@]1(C)CCC[C@@]2(C)[C@H]1CC=C1C=C(C(C)C)CC[C@@H]12 | inactive | – |
| Cc1cc2nc3c(=O)[nH]c(=O)nc-3n(C[C@H](O)[C@H](O)[C@H](O)CO)c2cc1C | inactive | – |
| Cc1cc(-n2nc3ccc(Cl)cc3n2)c(O)c(C(C)(C)C)c1 | inactive | – |
| O=C(OCc1ccccc1)c1ccccc1 | inactive | – |
| CCCCCCC1CCCC(=O)O1 (stereo not drawn) | inactive | – |
| c1ccc(CNc2ncnc3nc[nH]c23)cc1 | inactive | – |
| NC(=O)c1ccc(N)cc1 | inactive | – |
| CC(=O)Nc1c(I)c(NC(C)=O)c(I)c(C(=O)O)c1I | inactive | – |
| CC(C)=CCOC(=O)c1ccccc1 | inactive | – |
| CC(C)(C)NC(=O)[C@@H]1CN(Cc2cccnc2)CCN1C[C@@H](O)C[C@@H](Cc1ccccc1)C(=O)N[C@H]1c2ccccc2C[C@H]1O | inactive | – |
| Oc1cccc2ccccc12 | inactive | – |
| C=CN1CCCCCC1=O | inactive | – |
| Oc1ccc(Oc2ccccc2)cc1 | inactive | – |
| CC(=O)CCc1ccccc1 | inactive | – |
| CNC[C@H](O)[C@@H](O)[C@H](O)[C@H](O)CO | inactive | – |
| CN(C)c1ccc(C(c2ccccc2)c2ccc(N(C)C)cc2)cc1 | inactive | – |
| c1ccc2c(c1)Oc1ccccc1S2 | inactive | – |
| CCCCCC[C@@H](O)C/C=C\CCCCCCCC(=O)O | – | 156 µM (active) |
| CC[N+](CC)(CC(=O)Nc1c(C)cccc1C)Cc1ccccc1 (tested in a mixture with another compound) | inactive | – |
